For part of these data: Entries with a potency or affinity are not part of this list.
How the values were obtained:
Parameters in all cases: scale not given: direction of the effect not stated beside the values
[1] = biological target: Protein translocase subunit SecA (Escherichia coli (strain K12)) (UniProt P10408); experiment: Assay to Identify E. coli SecA ATPase Inhibitors; format: functional; conditions: 30 µM
[2] = biological target: T1, Ubiquitin-activating enzyme e1, putative (Leishmania donovani (strain BPK282A1)) (UniProt E9BSI1); experiment: Leishmania donovani Ubiquitin Activating Enzyme (LdE1); format: functional; conditions: 30 µM
T1 sequence (whole entry): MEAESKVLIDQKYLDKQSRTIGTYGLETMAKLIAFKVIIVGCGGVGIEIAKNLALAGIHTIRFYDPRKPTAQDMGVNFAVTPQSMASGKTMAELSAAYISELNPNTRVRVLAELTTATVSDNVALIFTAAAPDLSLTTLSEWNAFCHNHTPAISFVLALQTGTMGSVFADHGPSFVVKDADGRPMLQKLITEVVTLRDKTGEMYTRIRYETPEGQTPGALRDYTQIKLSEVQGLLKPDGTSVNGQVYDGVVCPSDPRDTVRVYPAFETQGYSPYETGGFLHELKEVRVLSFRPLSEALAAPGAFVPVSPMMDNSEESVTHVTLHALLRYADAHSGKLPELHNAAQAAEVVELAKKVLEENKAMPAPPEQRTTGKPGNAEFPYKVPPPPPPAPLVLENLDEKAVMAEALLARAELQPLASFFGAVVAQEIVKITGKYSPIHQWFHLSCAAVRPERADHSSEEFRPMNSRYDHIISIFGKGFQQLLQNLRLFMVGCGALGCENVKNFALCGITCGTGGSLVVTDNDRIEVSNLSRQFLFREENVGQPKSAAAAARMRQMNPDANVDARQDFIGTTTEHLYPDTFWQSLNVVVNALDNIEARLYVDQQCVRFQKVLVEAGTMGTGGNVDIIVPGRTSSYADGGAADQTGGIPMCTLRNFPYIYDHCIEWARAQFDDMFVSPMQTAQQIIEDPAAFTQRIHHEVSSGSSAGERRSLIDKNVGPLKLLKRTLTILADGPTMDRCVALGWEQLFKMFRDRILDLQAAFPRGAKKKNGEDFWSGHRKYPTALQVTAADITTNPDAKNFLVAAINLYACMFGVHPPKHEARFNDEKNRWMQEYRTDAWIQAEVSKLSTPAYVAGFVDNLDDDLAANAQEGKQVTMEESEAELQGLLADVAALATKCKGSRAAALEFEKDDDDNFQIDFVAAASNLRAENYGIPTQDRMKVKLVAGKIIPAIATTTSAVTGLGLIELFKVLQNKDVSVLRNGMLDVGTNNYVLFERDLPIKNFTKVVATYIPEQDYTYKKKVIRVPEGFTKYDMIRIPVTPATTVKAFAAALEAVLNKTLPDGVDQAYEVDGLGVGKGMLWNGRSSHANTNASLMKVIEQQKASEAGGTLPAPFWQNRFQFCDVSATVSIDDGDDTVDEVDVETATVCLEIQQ

[3] = biological target: AMP-activated protein kinase, AMPK (Homo sapiens) (UniProt P54646+O43741+P54619+Q9UGJ0+Q9Y478+Q13131+Q9UGI9); experiment: AMP-dependent Kinase enzyme assay. An in vitro enzyme assay that detects ADP turnover that is directly proportional to AMPK activity. This uses naive AMPK that is activated during the assay with MK-8722; format: functional; conditions: 30 µM
[4] = biological target: Sialic acid-binding Ig-like lectin 9 (Homo sapiens) (UniProt Q9Y336); experiment: Hs-Siglec9 ALPHAscreen SOP 20170721; conditions: 10 µM
[5] = test system: Trypanosoma cruzi; experiment: Trypanosoma cruzi phosphomannomutase and mannose-1-phosphate guanylyltransferase assay; format: functional; conditions: 10 µM
[6] = biological target: T2, Arginase-2, mitochondrial (Homo sapiens) (UniProt P78540); experiment: in vitro enzyme assay to detect the production of urea directly proportional to the activity of Arginase II; format: functional; conditions: 33.3 µM; further: in the data most compounds retested in dose-response had high values
T2 sequence (whole entry): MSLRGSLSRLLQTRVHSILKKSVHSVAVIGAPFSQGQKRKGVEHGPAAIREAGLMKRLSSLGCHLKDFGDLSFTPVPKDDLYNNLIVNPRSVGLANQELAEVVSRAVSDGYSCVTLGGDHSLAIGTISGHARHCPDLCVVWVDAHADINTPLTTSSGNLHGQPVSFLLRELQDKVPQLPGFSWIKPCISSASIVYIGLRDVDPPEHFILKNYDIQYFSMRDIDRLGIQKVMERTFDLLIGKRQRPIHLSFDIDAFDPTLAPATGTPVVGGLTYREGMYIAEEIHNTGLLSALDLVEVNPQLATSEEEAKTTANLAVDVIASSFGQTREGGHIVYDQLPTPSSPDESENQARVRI

[7] = biological target: T3, Proteasome subunit beta (Trypanosoma cruzi) (UniProt O96673); experiment: Trypanosoma cruzi proteasome chymotrypsin-like activity (TcProtChymo) assay.; further: in the data most compounds retested in dose-response had high values; format: functional; conditions: 9.37 µM
T3 sequence (whole entry): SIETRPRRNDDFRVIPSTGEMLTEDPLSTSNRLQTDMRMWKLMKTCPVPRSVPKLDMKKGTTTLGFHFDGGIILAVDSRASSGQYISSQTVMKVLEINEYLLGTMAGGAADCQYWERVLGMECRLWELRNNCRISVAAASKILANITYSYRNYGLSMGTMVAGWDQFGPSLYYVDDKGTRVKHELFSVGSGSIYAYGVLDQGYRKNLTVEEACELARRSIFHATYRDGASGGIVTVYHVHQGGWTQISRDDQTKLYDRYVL

[8] = species: Homo sapiens; experiment: To identify inhibition of the IFN signalling (Jak-Stat) pathway via expression of an eGFP reporter gene under the control of an IFN-stimulated response element (ISRE) containing MxA promoter.; format: functional; conditions: 30 µM
[9] = biological target: T4, Tyrosyl-tRNA synthetase, putative (Trypanosoma cruzi (strain CL Brener)) (UniProt Q4DSP6); experiment: Trypanosoma cruzi tyrosyl tRNA synthetase (TcYRS) _High Tyrosine SOP; format: functional; conditions: 30 µM; further: in the data most compounds retested in dose-response had high values
T4 sequence (whole entry): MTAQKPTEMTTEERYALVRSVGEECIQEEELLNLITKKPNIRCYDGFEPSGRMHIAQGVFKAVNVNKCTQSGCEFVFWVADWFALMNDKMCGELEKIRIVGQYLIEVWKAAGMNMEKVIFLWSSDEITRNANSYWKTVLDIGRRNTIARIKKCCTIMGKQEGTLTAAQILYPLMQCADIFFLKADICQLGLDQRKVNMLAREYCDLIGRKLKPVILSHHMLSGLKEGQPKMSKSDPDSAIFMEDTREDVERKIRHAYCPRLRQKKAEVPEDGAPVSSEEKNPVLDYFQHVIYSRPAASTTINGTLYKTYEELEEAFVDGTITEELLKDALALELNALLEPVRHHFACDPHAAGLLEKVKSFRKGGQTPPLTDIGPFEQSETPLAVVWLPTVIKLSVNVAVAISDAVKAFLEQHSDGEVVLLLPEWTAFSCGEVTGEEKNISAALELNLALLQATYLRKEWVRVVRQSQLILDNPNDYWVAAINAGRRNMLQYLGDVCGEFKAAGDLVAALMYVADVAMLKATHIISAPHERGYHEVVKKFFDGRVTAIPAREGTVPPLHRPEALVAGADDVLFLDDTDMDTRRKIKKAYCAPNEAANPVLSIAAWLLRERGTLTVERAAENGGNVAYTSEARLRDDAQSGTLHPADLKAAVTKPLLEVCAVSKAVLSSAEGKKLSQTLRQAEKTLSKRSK

[10] = biological target: T4, Tyrosyl-tRNA synthetase, putative (Trypanosoma cruzi (strain CL Brener)); experiment: Trypanosoma cruzi tyrosyl tRNA synthetase (TcYRS) SOP; format: functional; conditions: 30 µM
[11] = biological target: Chromo domain-containing protein 1 (Saccharomyces cerevisiae (strain ATCC 204508 / S288c) (Baker's yeast)) (UniProt P32657); experiment: ScCHD-1 Enzyme Inhibition Assay; format: functional; conditions: 30 µM; further: in the data most compounds retested in dose-response had high values
Chain of Chromo domain-containing protein 1 (Saccharomyces cerevisiae (strain ATCC 204508 / S288c) (Baker's yeast)) (P32657 whole entry, the tested form may be a part): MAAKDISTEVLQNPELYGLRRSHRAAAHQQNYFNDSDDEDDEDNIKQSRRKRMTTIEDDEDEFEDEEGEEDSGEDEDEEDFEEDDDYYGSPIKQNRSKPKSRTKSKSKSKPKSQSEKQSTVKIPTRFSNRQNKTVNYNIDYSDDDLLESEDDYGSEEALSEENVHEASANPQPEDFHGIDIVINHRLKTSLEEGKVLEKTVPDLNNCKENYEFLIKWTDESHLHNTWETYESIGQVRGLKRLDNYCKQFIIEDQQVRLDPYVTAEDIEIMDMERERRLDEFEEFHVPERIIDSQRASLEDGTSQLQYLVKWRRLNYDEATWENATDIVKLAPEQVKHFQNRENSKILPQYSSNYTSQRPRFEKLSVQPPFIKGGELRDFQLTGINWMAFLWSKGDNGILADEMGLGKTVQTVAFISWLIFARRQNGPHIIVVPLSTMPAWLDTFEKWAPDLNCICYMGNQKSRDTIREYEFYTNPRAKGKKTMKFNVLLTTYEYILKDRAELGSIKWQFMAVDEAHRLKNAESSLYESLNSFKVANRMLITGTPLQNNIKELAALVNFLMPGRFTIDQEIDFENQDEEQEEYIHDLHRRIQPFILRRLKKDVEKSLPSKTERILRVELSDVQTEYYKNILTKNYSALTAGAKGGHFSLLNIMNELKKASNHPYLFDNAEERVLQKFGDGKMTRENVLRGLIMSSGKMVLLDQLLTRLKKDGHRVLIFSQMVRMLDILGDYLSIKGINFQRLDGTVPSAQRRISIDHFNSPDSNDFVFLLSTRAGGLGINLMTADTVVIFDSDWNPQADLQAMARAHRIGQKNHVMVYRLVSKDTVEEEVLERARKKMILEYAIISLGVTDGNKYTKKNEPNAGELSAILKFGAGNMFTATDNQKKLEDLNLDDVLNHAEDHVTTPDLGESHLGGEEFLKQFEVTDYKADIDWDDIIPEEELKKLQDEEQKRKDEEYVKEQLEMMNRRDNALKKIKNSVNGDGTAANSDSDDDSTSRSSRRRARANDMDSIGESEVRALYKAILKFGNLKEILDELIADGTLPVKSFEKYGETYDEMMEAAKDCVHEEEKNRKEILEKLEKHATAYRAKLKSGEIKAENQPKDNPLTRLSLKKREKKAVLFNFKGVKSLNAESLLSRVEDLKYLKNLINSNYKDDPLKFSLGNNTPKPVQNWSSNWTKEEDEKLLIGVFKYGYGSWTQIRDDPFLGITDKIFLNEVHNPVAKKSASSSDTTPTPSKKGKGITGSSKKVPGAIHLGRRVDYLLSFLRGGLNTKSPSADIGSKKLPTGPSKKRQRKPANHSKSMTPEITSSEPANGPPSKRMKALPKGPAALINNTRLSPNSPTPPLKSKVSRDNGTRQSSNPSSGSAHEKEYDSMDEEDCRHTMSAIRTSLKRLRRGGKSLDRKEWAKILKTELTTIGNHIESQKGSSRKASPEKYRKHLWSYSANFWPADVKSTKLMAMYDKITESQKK

Chain of Sialic acid-binding Ig-like lectin 9 (Homo sapiens) (Q9Y336 whole entry): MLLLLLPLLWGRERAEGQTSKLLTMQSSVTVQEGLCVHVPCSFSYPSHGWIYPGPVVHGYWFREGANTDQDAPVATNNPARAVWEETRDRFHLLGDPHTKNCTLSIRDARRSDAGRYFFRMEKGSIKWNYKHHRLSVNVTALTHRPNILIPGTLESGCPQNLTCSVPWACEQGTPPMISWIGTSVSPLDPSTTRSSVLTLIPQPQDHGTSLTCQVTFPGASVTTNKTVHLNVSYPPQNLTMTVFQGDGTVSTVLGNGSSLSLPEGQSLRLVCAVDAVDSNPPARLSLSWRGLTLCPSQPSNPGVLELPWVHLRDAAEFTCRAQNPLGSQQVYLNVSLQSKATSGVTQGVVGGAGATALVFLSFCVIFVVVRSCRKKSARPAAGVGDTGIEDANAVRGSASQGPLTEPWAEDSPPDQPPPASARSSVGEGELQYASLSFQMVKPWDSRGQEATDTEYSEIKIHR
Chain of Protein translocase subunit SecA (Escherichia coli (strain K12)) (P10408 whole entry): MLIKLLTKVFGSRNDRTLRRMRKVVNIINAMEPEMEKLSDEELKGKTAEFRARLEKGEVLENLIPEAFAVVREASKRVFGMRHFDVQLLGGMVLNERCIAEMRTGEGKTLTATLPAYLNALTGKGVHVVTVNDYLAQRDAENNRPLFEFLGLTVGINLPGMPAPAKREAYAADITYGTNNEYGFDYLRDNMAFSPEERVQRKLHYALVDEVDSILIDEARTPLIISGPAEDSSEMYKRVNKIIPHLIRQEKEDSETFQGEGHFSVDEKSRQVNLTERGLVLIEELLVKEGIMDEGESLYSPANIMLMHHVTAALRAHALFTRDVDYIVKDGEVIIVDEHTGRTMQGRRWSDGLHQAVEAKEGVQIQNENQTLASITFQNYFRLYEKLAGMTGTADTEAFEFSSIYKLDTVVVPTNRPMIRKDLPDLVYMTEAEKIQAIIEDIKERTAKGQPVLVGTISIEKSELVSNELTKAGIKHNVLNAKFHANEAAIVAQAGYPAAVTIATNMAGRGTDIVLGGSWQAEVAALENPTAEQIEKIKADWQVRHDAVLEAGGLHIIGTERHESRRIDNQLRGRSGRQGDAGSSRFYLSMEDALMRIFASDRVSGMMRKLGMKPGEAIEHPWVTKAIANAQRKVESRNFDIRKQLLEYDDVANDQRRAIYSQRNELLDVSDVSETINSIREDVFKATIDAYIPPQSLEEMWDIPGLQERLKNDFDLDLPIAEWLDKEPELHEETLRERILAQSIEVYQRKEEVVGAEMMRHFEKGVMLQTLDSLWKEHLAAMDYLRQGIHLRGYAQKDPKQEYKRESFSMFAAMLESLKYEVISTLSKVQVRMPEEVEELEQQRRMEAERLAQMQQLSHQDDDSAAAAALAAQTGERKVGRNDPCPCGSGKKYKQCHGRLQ

SMILES	Percent Effect [1] [%]	Percent Effect [2] [%]	Percent Effect [3] [%]	Percent Effect [4] [%]	Percent Effect [5] [%]	Percent Effect [6] [%]	Percent Effect [7] [%]	Percent Effect [8] [%]	Percent Effect [9] [%]	Percent Effect [10] [%]	Percent Effect [11] [%]
COc1cccc([C@@H]2CN(C(=O)c3ccc(C)cc3O)C[C@H]2C(=O)O)c1	-3.46	21.6	-1.7	25.8	4.59	40.9	15.9	1.8	3.23	18.5	-5.84
O=c1cc2c(nn1CN1CCN(c3ccccc3)CC1)CCC2	-2.18	12	-4.49	2.85	0	-1.23	15	11.5	6.35	15.4	-9.54
O=C(NCC(O)c1cccc(F)c1)c1cccnc1O (stereo unspecified)	-5.99	16.4	-2.16	7.14	9.52	-4.79	5.05	7.58	7.29	13.6	-7.57
CC(NC(=O)NCCOc1ccc(F)c(F)c1)c1nncn1C (stereo unspecified)	-3.44	5.2	2.42	5.57	7.15	2.74	12.5	16.9	4.76	9.41	-12.3
CCn1nc(C)c(CCn2ccnc2-c2cc3n(n2)CCCNC3)c1C	-3.39	2.67	0.691	0.912	-3.02	4.17	8.2	12.4	2.73	8.64	-6.3
COC(=O)c1cc(C(=O)N2CCCCCC2)n(-c2ccccc2)n1	-5.27	2.63	0.404	4.54	-5.08	1.92	-3.51	18.4	2.45	9.76	-1.11
CC(O)CN1CCN(Cc2nnc(C3CC3)o2)CC1 (stereo unspecified)	-2.68	22.8	-5.24	-11.8	6.7	4.56	15	-18.4	6.4	21.5	-4.52
O=C1N(c2cccc(Cl)c2)Cc2nc(=O)n(Cc3cccc(F)c3)n21	-2.59	-1.33	3.81	5.37	-4.71	-10.4	6.1	7.11	-1.06	2.56	-8.79
COc1cc(CCC(=O)NC2CC2)ccc1OCC(F)(F)F	-2.29	18.4	-5.56	-6.41	-10.4	2.52	3.47	3.66	4.43	16.1	-1.66
COCCOc1ccccc1CNCc1c(C)nn(C)c1N(C)C	-4.61	8.11	-17.4	-0.683	-2.92	-0.802	1.26	-12	5.42	11.1	-4.5
CC(O)CN1CCC(CNCc2cccc(Br)c2)CC1 (stereo unspecified)	-6.33	5.41	-21.1	11.5	-4.25	-5.61	-0.721	11.2	2.46	-1.24	4.26
CCc1nccn1C1CCCN(C(=O)c2cn3cccnc3n2)C1 (stereo unspecified)	-1.83	2.7	-8.93	1.79	-2.17	2.81	-3.96	-7.1	1.48	-1.24	1.22
O=C(c1cscn1)N1CC[C@]2(C[C@@H](OCCN3CCCC3)CO2)C1	-1.81	13.3	1.02	-2.21	-2.95	-0.699	11.4	7.58	5.32	14.1	-0.0589
O=C(Cn1cnc(NC(=O)CC2CCCC2)n1)NCc1ccccc1	-6.6	15.8	-2.47	8.52	9.96	-1.53	2.84	11.9	6.37	17.1	-12.2
Cc1nn(C)c(N(C)C)c1CNCc1cccnc1-n1cncn1	-3.71	8.86	1.44	1.22	-4.21	3.23	12.9	-1.83	7.29	12.7	-7.57
CNC(=O)c1cc2c(nc1NCC(C)C)CCN(S(=O)(=O)C1CC1)CC2	-6.06	2.7	5.7	-6.06	-3.23	-1.24	-7.64	-2.8	2.15	8.64	-4.29
OCCn1cc(CN2CCN(CCOCC(F)(F)F)CC2)cn1	2.27	13.5	-3.44	-6.72	-8.63	-3.14	13.6	6.37	4.95	3.66	-2.78
CCNc1cc2c(nn1)CCN(C(=O)c1ccnc(N(C)C)c1)C2	-2.5	5.26	-29.5	4.93	9.21	4.98	5.01	-24.9	4.41	4.88	-5.51
CCC(=O)NCc1cc(Br)c(OC)c(OC)c1	-7.41	5.33	-0.145	4.49	4.19	-9.9	5.75	-1.33	1.64	11.1	-3.06
c1coc(CN2C[C@H](OCC3CCOCC3)[C@H]3COC[C@H]32)c1	-3.71	8.11	6.46	-3.04	-3.23	-0.955	15.3	13.1	0	12.8	1.07
Cc1cnc(CN(C)CC2CCCN2c2cccnn2)cn1 (stereo unspecified)	1.21	15.6	-9.07	-13.5	1.27	-5.26	17.1	4.87	6.67	25.9	-25.4

From ChEMBL document CHEMBL3988442, “University of Dundee, Small-Polar-MMV Screening Library” (2021)
